# phage Ecoli inh = E. coli growth loss with phage present. inhibition, % at 11.9 µM. growth absorbance. hit rate 0.26% among 360,000; in the data active means inhibition above about 11%
# AddAB inh = less growth of phage-infected E. coli with AddAB; hit rate 0.29% among 330,000; E. coli expressing H. pylori AddAB, absorbance growth; inhibition, % at 11.9 µM; in the data active means inhibition above about 12%;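 further: 0% = vehicle wells of infected cells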
# E coli growth-1 = counter-screen for AddAB inhibitors: E. coli growth inhibition. hit rate 0.27% among 330,000. E. coli V3065 growth, OD600 absorbance, 18 h. inhibition, % at 11.9 µM;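 active means inhibition above the campaign's mean inhibition across all tested compounds plus 3 SD, cut at about 9.9% in these data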;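 further: uninfected addAB+ strain grown without phage in ampicillin broth; 0% = DMSO wells and 100% = ciprofloxacin 0.95 µg/ml wells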
# E coli growth-2 = blocks Escherichia coli growth; OD600, 23 h; hits give low values; OD600 absorbance (concentration not given with the values); hit rate 0.21% among 330,000; AID 1053175;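 active means OD600 absorbance below the run mean of sample wells minus 3.6 SD, in any replicate, cut at about 0.56 in these data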
# Tat transport = inhibitors of E. coli Tat protein transport. inhibition, % at 10 µM. hit rate 0.036% among 340,000. E. coli MC4100 TorA-mCherry Tat export, fluorescence. AID 488895;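 active means mean replicate inhibition at least 50% and at least half of replicates individually reaching 50%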;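 further: exported cargo escapes ClpAP degradation while cytoplasmic cargo is degraded and loses fluorescence; 0% = median of neutral control wells and 100% = median of NaSCN control wells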
# AddAB confirm = confirmation screen: growth loss of phage-infected E. coli expressing H. pylori AddAB; inhibition, % at 11.9 µM; shares compounds with AddAB inh; hit rate 64% among 880; E. coli V3065 expressing H. pylori AddAB, T4 phage, OD; T4 phage with gene 2 nonsense mutations;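 active means mean inhibition above a set limit taken from the earlier primary screen, cut at about 13% in these data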;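 further: higher means less bacterial growth since AddAB block lets phage replicate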
# RecBCD counter = counter-screen: growth loss of RecBCD+ E. coli with mutant T4 phage; shares compounds with AddAB inh; E. coli V66 + mutant T4 phage, OD growth; inhibition, % at 11.9 µM; hit rate 73% among 880;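 active means mean inhibition above the mean of solvent-only control wells plus 3 SD, cut at about 4% in these data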;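 further: optical density read after an 18 h incubation at 37 °C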
# bact viab count = counter-screen for AddAB inhibitors: inhibitors of bacterial viability; inhibition, % at 11.9 µM; absorbance (AddAB counterscreen); hit rate 35% among 880; shares compounds with AddAB inh; in the data active means inhibition above about 25%
# RecBCD conf = growth loss of phage-infected V66 E. coli, RecBCD confirmation screen; E. coli V66 + T4 2- phage, growth OD; shares compounds with phage Ecoli inh; hit rate 45% among 890; inhibition, % at 11.9 µM; AID 651982;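 active means mean inhibition over triplicates exceeding the hit threshold derived in the original primary screen, cut at about 11% in these data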
# Ecoli viability = bacterial viability inhibition counter-screen for RecBCD | shares compounds with phage Ecoli inh | E. coli viability, absorbance (OD) growth | inhibition, % at 11.9 µM | hit rate 29% among 890 | AID 651983; in the data active means inhibition above about 20%;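 further: E. coli strain V66 grown with compound alone and no phage infection; 0% = bacteria with DMSO vehicle only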
# AddAB phage OD = growth loss of phage-infected AddAB E. coli, RecBCD counter-screen; hit rate 45% among 890; shares compounds with phage Ecoli inh; AID 651984; inhibition, % at 11.9 µM; E. coli expressing H. pylori AddAB + T4 phage, OD growth; gene 2 mutant T4, recBCD-deleted host;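 active means mean inhibition above the solvent-only control wells' mean plus 3 SD, cut at about 22% in these data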;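 further: higher means less bacterial growth from phage killing when AddAB is blocked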
# Starred values were filed as active, the others as inactive; . = not tested or not shown. Compounds with a hit are over-represented: about 0.51% of the library has one in this group of screens.
SMILES,phage Ecoli inh,AddAB inh,E coli growth-1,E coli growth-2,Tat transport,AddAB confirm,RecBCD counter,bact viab count,RecBCD conf,Ecoli viability,AddAB phage OD
CN1CCN(c2c(F)cc3c(=O)c(C(=O)O)cn4c3c2SCC4)CC1,98.5*,97.9*,98.0*,0.047*,42.6,101.7*,101.2*,103.4*,102.4*,104.1*,102.9*
CC(=NNC(=O)OC(C)(C)C)c1cccc([N+](=O)[O-])c1,.,.,.,0.613,.,.,.,.,.,.,.
CCn1cc(C(=O)O)c(=O)c2cc(F)c(N3CCN(C(=S)NC(=O)c4ccccc4Br)CC3)cc21,94.0*,97.1*,98.7*,0.067*,11.4,102.5*,22.3*,102.2*,100.6*,101.9*,102.1*
CCn1cc(C(=O)O)c(=O)c2cc(F)c(N3CCN(C(=S)NC(=O)c4ccc(F)cc4)CC3)cc21,99.2*,97.8*,96.3*,0.063*,13.0,100.2*,100.4*,102.4*,103.2*,104.0*,105.0*
C[C@H]1COc2c(N3CCN(C)CC3)c(F)cc3c(=O)c(C(=O)O)cn1c23,99.7*,98.3*,99.0*,.,147.8*,102.1*,101.0*,101.8*,104.2*,105.7*,105.5*
Cc1cccc(N2C(=O)N3C(c4ccc(Br)cc4)C4C(=O)N(C(C)(C)C)C(=O)C4[C@]3(C)C2=O)c1 (stereo not given in full),.,.,.,0.684,.,.,.,.,.,.,.
CCCOc1ccc(C(=O)NC(=S)N2CCN(c3cc4c(cc3F)c(=O)c(C(=O)O)cn4CC)CC2)cc1,98.1*,99.0*,97.3*,0.0835*,62.5*,102.6*,100.9*,104.8*,102.8*,102.9*,101.4*
O=C(CSc1nnc(-c2ccccc2O)n1Cc1ccccc1)NNC(=O)c1ccccc1O,12.7*,25.0*,14.2*,0.605,17.9,5.2,5.9*,4.9,3.8,5.1,7.7
O=[N+]([O-])c1ccccc1Nc1c2ccccc2nc2ccccc12,0.9,4.0,0.9,0.664,1.7,.,.,.,.,.,.
O=C(N/N=C/c1ccc([N+](=O)[O-])o1)c1ccc2c(c1)OCO2,11.1*,.,.,.,-15.4,.,.,.,12.3*,12.3,102.5*
O=C(O)CC1S/C(=N/N=Cc2ccccn2)NC1=O (stereo not given),.,.,.,0.64,.,.,.,.,.,.,.
CC(=NNC(=O)Cn1cc([N+](=O)[O-])cn1)c1ccco1,.,.,.,0.631,.,.,.,.,.,.,.
CC(=NO)c1ccc2c(c1)OCCO2,.,.,.,0.677,.,.,.,.,.,.,.
CCOc1ccc(C2C(=C(O)c3cccc(OC)c3)C(=O)C(=O)N2c2cc(C)on2)cc1OC (stereo not given),.,.,.,0.684,.,.,.,.,.,.,.
Cc1cc(C)c(C)c(S(=O)(=O)N2CCC(C(=O)NNC(=O)c3ccccc3O)CC2)c1C,11.7*,14.9*,8.8,0.645,-6.0,10.8,8.1*,6.1,0.5,1.2,-0.1
CCCC(=O)NC(c1ccc(N(C)C)cc1)c1ccc2cccnc2c1O (stereo not given),26.0*,31.1*,28.0*,.,0.8,25.2*,22.4*,20.4,17.3*,23.6*,29.4*
CCn1cc(C(=O)NCc2cccnc2)c(=O)c2cc(F)c(N3CCN(C(=O)c4ccco4)CC3)cc21,20.9*,95.3*,93.9*,0.051*,10.3,97.6*,10.4*,99.0*,12.9*,14.0,102.9*
O=C(c1ccc([N+](=O)[O-])o1)N1CCc2ccccc21,21.3*,96.5*,94.2*,0.461*,6.0,101.7*,20.2*,84.1*,10.0,12.9,98.0*
CCCOc1ccc(C(=O)NC(=S)N2CCN(c3ncc4c(=O)c(C(=O)O)cn(CC)c4n3)CC2)cc1,3.0,.,.,.,.,.,.,.,.,.,.
Cc1ccnn1CC(=O)NN=Cc1ccc([N+](=O)[O-])s1,.,.,.,0.597,.,.,.,.,.,.,.
O=C1OC(CN2CCOCC2)CN1N=Cc1ccc([N+](=O)[O-])o1 (stereo not given),86.5*,98.2*,98.6*,0.064*,11.2,99.8*,81.0*,99.7*,63.8*,83.2*,100.3*
O=C(NC(NC(=S)Nc1ccccc1O)C(Cl)(Cl)Cl)c1ccco1 (stereo not given),5.6,9.0,3.8,0.607,-14.3,.,.,.,.,.,.
O=C(NC(CO)C(O)c1ccc([N+](=O)[O-])cc1)C(Cl)Cl (stereo not given),72.5*,78.6*,85.4*,0.0605*,-3.1,86.5*,83.6*,86.0*,79.4*,78.8*,73.7*
CC1CCN(c2ccccc2NC(=O)c2ccc([N+](=O)[O-])o2)CC1,0.1,3.1,-3.0,0.696,-2.3,.,.,.,.,.,.
COc1ccc2nc(NC(=O)CCNC(=O)c3ccco3)sc2c1,11.9*,15.7*,14.1*,0.584,-9.4,13.5*,11.6*,14.1,8.4,12.0,11.3
SMILES,phage Ecoli inh,AddAB inh,E coli growth-1,E coli growth-2,Tat transport,AddAB confirm,RecBCD counter,bact viab count,RecBCD conf,Ecoli viability,AddAB phage OD
CCCCOc1ccc(CNC(=S)NN=Cc2ccc(OC)c(OC)c2)cc1,.,.,.,0.736,.,.,.,.,.,.,.
CCOc1ccc(CN2C(=O)c3ccccc3C2C(=O)NC(C)CC)cc1OC (stereo not given),3.3,-0.7,0.5,0.651,4.3,.,.,.,.,.,.
Oc1ccccc1N=Nc1nc(-c2ccccc2)c(-c2ccccc2)[nH]1,20.0*,27.6*,22.2*,.,-4.0,21.2*,16.0*,17.6,10.8,15.0,18.9
O=C(NC(NC(=S)Nc1ccc(Cl)cc1)C(Cl)(Cl)Cl)c1ccco1 (stereo not given),20.3*,18.2*,15.4*,.,-52.5,14.0*,18.4*,18.3,10.1,14.9,16.3
CCn1cc(C(=O)O)c(=O)c2cc(F)c(N3CCN(C(=S)Nc4ccc(OC)cc4)CC3)cc21,101.1*,99.7*,100.7*,0.076*,72.1*,98.9*,99.2*,99.2*,103.9*,104.2*,104.0*
CCn1cc(C(=O)Nc2ncccc2O)c(=O)c2cc(F)c(N3CCN(C(=O)c4ccco4)CC3)cc21,14.6*,92.7*,63.6*,0.112*,-5.4,101.8*,4.9*,77.3*,2.5,3.3,85.8*
COc1cccc(C=NNC(=O)c2[nH]nc3c2CCc2ccccc2-3)c1O,.,.,.,0.711,.,.,.,.,.,.,.
O=C(NCCCn1ccnc1)C(=O)NCC(c1ccco1)N1CCN(c2ccccc2)CC1 (stereo not given),1.1,-0.3,1.8,0.723,-0.4,.,.,.,.,.,.
O=c1c(O)c(-c2ccccc2)oc2cc(O)cc(O)c12,7.5,6.2,3.1,0.688,7.1,.,.,.,.,.,.
